Cruzain inh noDet: cruzain (T. cruzi) inhibition without detergent. P25779. purified cruzain, Z-FR-AMC fluorescence, no detergent. Potency, µM, for inactives: max response, negative = inhibition, actives largely listed as inhibitors. 2.3% of 200,000 active. AID 1476;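 further: plate controls were enzyme without inhibitor for no effect and buffer without enzyme for full effect; nearly all actives have a fitted effect of over 40% in size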
Target sequence (P25779 123-467 limits assumed): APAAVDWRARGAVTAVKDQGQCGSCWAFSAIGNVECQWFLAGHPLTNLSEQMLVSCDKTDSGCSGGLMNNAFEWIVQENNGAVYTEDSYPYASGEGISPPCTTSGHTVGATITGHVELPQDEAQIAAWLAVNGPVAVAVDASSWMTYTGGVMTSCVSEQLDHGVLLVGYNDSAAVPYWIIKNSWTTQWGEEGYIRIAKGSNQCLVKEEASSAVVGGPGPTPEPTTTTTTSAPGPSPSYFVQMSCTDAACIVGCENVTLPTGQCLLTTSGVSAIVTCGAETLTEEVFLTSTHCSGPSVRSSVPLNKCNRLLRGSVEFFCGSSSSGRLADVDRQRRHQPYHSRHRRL
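Detergent-free condition (0.00005% Triton X-100) in acetate buffer pH 5.5 with DTT. 1.5 nM enzyme and compound were pre-mixed 15 min, then 2 uM Z-FR-AMC substrate added; reaction progress from fluorescence change between first and third reads (60 s).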
Cruzain Triton: blocks cruzain activity in presence of Triton detergent | P25779 | AID 1478 | Potency, µM, inactives show max response, negative = inhibition, usual class: inhibitors | purified cruzain, Z-FR-AMC fluorescence, 0.01% Triton | 0.43% of 200,000 active;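 further: plate controls were neutral wells for no effect and buffer without enzyme for full effect; nearly all actives have a fitted effect of over 40% in size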
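15 min RT preincubation of 1.5 nM cruzain with compound, then 2 uM Z-FR-AMC added; kinetic AMC fluorescence, 60 s delta. Triton X-100 0.01%, pH 5.5.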
The depositor's hits bear a star; ? = inconclusive. Hits are enriched below; roughly 2.5% of the tested compounds scored in any of these assays. The call rests on the fitted dose curve; in most records, active means well fitted curve in the direction sought with a large enough effect; inconclusive means small, poorly fitted or top-dose-only effect, or another doubt; inactive means no such curve, though single readings can be large; an effect the other way counts as inactive or inconclusive. Potency means the concentration at half of the fitted maximal effect.

SMILES | Cruzain inh noDet | Cruzain Triton
Cc1ccc([N+](=O)[O-])cc1NC(=O)c1ccc(C(C)(C)C)cc1 | -1.7% | -1.2%
Cc1nc(SCC(=O)Nc2ccccc2F)[nH]c(=O)c1Cc1ccccc1 | -8.7% | -2.5%
COc1cccc(Nc2nc(-c3ccc4c(c3)OCCO4)cs2)c1 | 25.1µM* | -0.8%
COc1ccc(/C=C2\SC(=S)N(NC(=O)c3csc4c3CCCC4)C2=O)cc1 | 7.94µM* | 2.1%
CN(C)c1ccc(C(CNS(=O)(=O)c2ccc(Br)cc2)N2CCOCC2)cc1 (stereo unspecified) | 16.0% | -0.9%
Cc1cc(OCc2ccc(C(=O)NN=C3CCCC3)cc2)ccc1Cl | ? | -6.1%
Cc1ccc(NC(=O)c2c(Nc3ccccc3C)sc(C(=O)c3ccccc3)c2N)cc1 | 6.31µM* | -1.4%
O=C(CSc1nnc(-c2c[nH]c3ccccc23)o1)N1CCCCC1 | 0.4% | -2.2%
O=c1[nH]c2cc(Cl)ccc2c(O)c1-c1ccc(Oc2ccccc2)cc1 | 10µM* | 2.4%
COc1ccc(OC(=O)c2nc(SCc3ccc(C)cc3)ncc2Cl)cc1 | 20µM* | -1.4%
COC(=O)/C=c1/s/c(=C(/C#N)C(=O)NCc2ccccc2)n(-c2ccccc2)c1=O | ? | 1.2%
Cc1ccc(C(NC(=O)/C=C\c2ccc3c(c2)OCO3)C(=O)Nc2ccc3c(c2)OCO3)cc1 (stereo unspecified) | 31.6µM* | -3.5%
CCc1ccccc1Nc1sc(C(=O)c2cccc(OC)c2)c(N)c1S(=O)(=O)c1ccccc1 | 7.94µM* | -5.0%
O=C(NCC(c1cccnc1)N1CCc2ccccc21)c1cccc(F)c1 (stereo unspecified) | ? | -9.7%
CC(C)(CNC(=O)C1CCCC1)CNC(=O)C1CCCC1 | -6.3% | -0.8%
O=C(CSc1oc(-c2ccccc2)nc1S(=O)(=O)c1ccc(Cl)cc1)Nc1ccc(F)cc1 | 5.8% | -4.6%
CCCOc1ccc(NC(=O)CC2C(=O)N(c3cccc(OC)c3)C(=O)N2CCc2ccncc2)cc1 (stereo unspecified) | ? | -4.4%
Cc1ccc(C(=O)COC(=O)C2CC(=O)N(c3nc(-c4ccccc4)cs3)C2)cc1C (stereo unspecified) | 31.6µM* | 2.2%
O=C(N/N=C\c1ccc(CNS(=O)(=O)c2ccc(Cl)cc2)o1)C(=O)Nc1ccc(Oc2ccccc2)cc1 | 7.94µM* | -0.8%
O=C(Nc1c2c(nn1-c1ccc(Cl)cc1)CS(=O)(=O)C2)c1ccc(Br)cc1 | -9.4% | 0.9%
CC(C)OCCCNC(=O)C(=O)Nc1c2c(nn1-c1ccccc1)CS(=O)(=O)C2 | 0.2% | -1.2%
Cc1ccc(OCc2ccc(C(=O)Nc3nccs3)o2)cc1C | 0.6% | -0.9%
CCCCN(CC)CCNC(=O)C1CCCN(c2ncnc3onc(C)c23)C1 (stereo unspecified) | -10.4% | -1.6%
C#CCn1c(=NC(=O)c2ccc(Cl)s2)sc2cccc(OC)c21 | ? | 4.9%
CN(C)c1ncc2ncc(=O)n(CCc3ccccc3)c2n1 | -12.2% | -4.9%
SMILES | Cruzain inh noDet | Cruzain Triton
CCOc1ccc(NC(=O)CSc2oc(-c3ccc(F)cc3)nc2S(=O)(=O)c2ccc(C)cc2)cc1 | 1.6% | 0.8%
CCCC(=O)NC(NC(=S)Nc1ccc(N=Nc2ccccc2)cc1)C(Cl)(Cl)Cl (stereo unspecified) | -29.4% | -4.5%
Nc1ccc2nn(-c3cccc4ccccc34)nc2c1 | ? | -3.1%
CCc1ccccc1NC(=O)Nc1cc(C(=O)NCc2cccc(F)c2)ccc1N1CCCC1 | 2.8% | -3.1%
C/C(=N\Nc1nc(-c2ccc(C)cc2C)cs1)c1cc2ccccc2oc1=O | ? | -19.8%
COc1ccc(-c2csc(/C(C#N)=C/Nc3ccc4c(c3)OCCO4)n2)cc1 | 12.6µM* | -4.2%
Cc1nn2c(=O)cc(COC(=O)c3ccc(NC(=O)C4CCCCC4)cc3)nc2s1 | -2.6% | -0.7%
CCOc1ccc2oc(=O)cc(CN3CCN(c4ccc(OC)cc4)CC3)c2c1 | 11.4% | 1.0%
COc1ccc(CCNc2nc(SCc3ccccc3Cl)nc3ccccc23)cc1OC | 2.8% | 0.3%
N#Cc1nc(-c2cccc3ccccc23)oc1N1CCCCC1 | ? | -3.4%
Brc1cccc(-c2nnc(-c3ccccc3)o2)c1 | -13.9% | -0.1%
CNC(=S)N1N=C(c2ccc(C)cc2)CC1c1ccc(OC)cc1 (stereo unspecified) | -1.2% | -2.5%
N#Cc1c(-c2ccccc2)cc(-c2ccccc2)nc1SCc1nnc(-c2ccccc2)o1 | 5.01µM* | -1.1%
CCOc1ccc(CNC(=O)C2CCN(C3=NS(=O)(=O)C(c4ccc(C)cc4)=C3CC)CC2)cc1 | 24.1% | -3.9%
Cc1nc(-n2nc(C)c(CCC(C)C)c2C)sc1C(=O)Nc1ccc(Cl)cc1 | 5.0% | -1.5%
CCCc1ccc(C2Sc3ccccc3NC3=C2C(=O)c2ccccc23)cc1 (stereo unspecified) | 7.94µM* | -3.5%
CCCCc1ccc(C2C(C#N)=C(N)SC(N)=C2C#N)s1 | 31.6µM* | ?
COCCNC(=O)c1sc2nc3n(c(=O)c2c1C)CCC3 | 3.2% | -1.3%
CC1CCN(S(=O)(=O)c2ccc3c(c2)CCC(=O)N3CC(=O)Nc2cccc(C#N)c2)CC1 | -3.3% | -6.4%
CC(C)(C)C1CCC2(CC1)Nc1cccc3cccc(c13)N2 | 25.1µM* | -6.3%
COc1ccccc1S(=O)(=O)Cc1ccc(C(=O)NCc2ccc(Cl)cc2)o1 | -9.0% | -1.5%
COC(=O)c1c(-c2cccs2)csc1NC(=O)c1cc(OC)cc(OC)c1 | -5.0% | -5.9%
Nc1nc(-c2ccco2)nc(N2CCCCC2)n1 | -17.4% | -1.3%
CCCNc1cc(C)c(C#N)c2nc3ccccc3n12 | 13.0% | 4.3%
O=S(=O)(NCC(c1ccco1)S(=O)(=O)c1cccs1)c1ccc(Cl)cc1 (stereo unspecified) | -0.9% | -5.2%
SMILES | Cruzain inh noDet | Cruzain Triton
COc1ccc(-c2nnc3n2N=C(c2ccccc2)CS3)cc1OC | 26.4% | -6.7%
CC(C)Oc1ccc(C(=O)NCC(c2ccc(N(C)C)cc2)N2CCc3ccccc32)cc1 (stereo unspecified) | ? | -4.5%
Cc1ccc(-c2nc3ccccc3o2)cc1NC(=S)NC(=O)c1cc2ccccc2o1 | 6.31µM* | -1.0%
CC(C)CC(C(=O)Nc1oc(-c2ccccc2)c(-c2ccccc2)c1C#N)N1C(=O)c2ccccc2C1=O (stereo unspecified) | 3.16µM* | -3.4%
CCCOc1ccccc1NC(=O)CC1Nc2ccccc2NC1=O (stereo unspecified) | 12.6µM* | -4.0%
O=C(Nc1c(Cl)cccc1Cl)c1ccc(-c2ccccc2)cc1 | -8.6% | 0.6%
CC1=NN(c2nc(-c3ccc(C)cc3)cs2)C(=O)C1N=Nc1ccc2ccccc2c1 (stereo unspecified) | 3.16µM* | -7.5%
CCOC(=O)C(C)Sc1nc(-c2ccccc2)ccc1C#N (stereo unspecified) | -7.0% | -8.8%
Cc1ccc(-c2onc(C)c2C)cc1S(=O)(=O)NCc1ccc(N(C)C)cc1 | -6.2% | -4.0%
CC(C)NC(=O)CC(=O)Nc1ccc2nc3n(c(=O)c2c1)CCCCC3 | -3.6% | -0.3%
Cc1cc(/C=C2/NC(=O)N(Cc3ccccc3F)C2=O)c(C)n1C(C)C | 25.1µM* | -11.3%
CCCCOc1ccc(NC(=S)Nc2cc(C)nc(SCCCC)n2)cc1 | 25.1µM* | 0.2%
CCOC(=O)c1cccc(NC(=O)c2cc3sccc3n2Cc2ccc(Cl)cc2)c1 | 9.4% | 4.3%
O=C(NCc1ccco1)c1sc2ccccc2c1Cl | 25.1µM* | ?

Screening data from PubChem BioAssay.
